High-throughput results deposited in PubChem by National Center for Advancing Translational Sciences (NCATS).
An excerpt weighted towards active compounds, which were near 6% of everything screened.
D3 antag: blocks the human D3 dopamine receptor | P35462 | D3R cells, DiscoveRx beta-arrestin luminescence, antagonist mode; stronger effect = lower value | max response, negative = inhibition, % | 2.5% of 360,000 active | AID 652054; in the data active = max response below about -50%; inconclusive = no clear call, values can overlap the other calls; note: % is set by controls: 0 for no effect and ±100 for the full control effect
Target sequence (P35462 whole entry, looked up): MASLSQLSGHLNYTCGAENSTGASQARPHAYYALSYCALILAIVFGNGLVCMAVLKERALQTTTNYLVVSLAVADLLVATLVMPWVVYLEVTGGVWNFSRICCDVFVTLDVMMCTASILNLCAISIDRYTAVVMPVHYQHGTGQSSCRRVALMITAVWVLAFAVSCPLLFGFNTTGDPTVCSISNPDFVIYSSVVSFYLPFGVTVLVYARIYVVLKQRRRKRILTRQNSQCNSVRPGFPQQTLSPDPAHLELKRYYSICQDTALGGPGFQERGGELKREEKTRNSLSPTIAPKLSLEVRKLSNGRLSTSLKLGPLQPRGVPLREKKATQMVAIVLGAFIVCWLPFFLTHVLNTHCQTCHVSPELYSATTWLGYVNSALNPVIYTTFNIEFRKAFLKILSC
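Cells plated overnight at 1500 cells/well, then exposed to library compounds with dopamine controls for 90 minutes at 37 degrees C. DiscoveRx reagent added for 30–60 minutes at room temperature; luminescence read, quantitative HTS format.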
BCR signal inh: blocks chronic active B-cell receptor signaling; 0.05% of 340,000 active; Potency, µM (doses to about 46.1 µM), for the others: at the highest dose activity change, negative = inhibition, most hits filed as inhibitors; ABC-DLBCL IkBa-CBG/CBR reporter, luminescence ratio, 4 h; active = well fitted inhibition curve with a large enough effect in the signal ratio, with a control signal flat, not every such curve was filed as active; inconclusive = small, poorly fitted or top-dose-only effect, or effect the other way, or a change in a side signal; the % refers to the signal ratio;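 note: potency is the fitted concentration of half-maximal effect; plate controls were basal doxycycline-induced cells for no effect and cells given 10 µM MG132 for full effect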
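Doxycycline induced both beetle luciferases in TMD8 lymphoma cells; IKK-driven degradation limits the IkappaBalpha-fused green signal, while red luminescence normalises for cell number and nonspecific effects. Compounds tested up to 46 uM, 4 hrs.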
D1 agonist: activates the human D1 dopamine receptor | AID 504660 | activation, % at 2 µM | HEK293 T-REx D1 cells, calcium flux, agonist mode | P21728 | 1% of 360,000 active; in the data active = activation above about 30%; note: 0% is about no effect
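Inducible HEK293 T-REx D1 cells, force-coupled to calcium signalling, were plated at 4000 cells/well with tetracycline and held overnight at 30 C. After no-wash calcium dye loading, compound-evoked calcium rise over 180 s flagged agonists.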
D1 antag: blocks dopamine activation of the human D1 receptor. HEK293 TREx D1 cells, calcium flux, dopamine EC80; stronger effect = lower value. activity change, negative = inhibition, % at 10 µM. 3.2% of 360,000 active. AID 504652; in the data active = activity change below about -30%; note: % is set by controls: 0 for no effect and ±100 for the full control effect
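Antagonism measured as reduced calcium response to an EC80 dopamine addition following 180 s compound pre-read; cells were inducible HEK293 Trex D1 plated overnight at 30 C, read kinetically at 1 cycle/sec.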
D3 ag: D3 dopamine receptor (human) agonism; max activation, %; D3R DiscoveRx beta-arrestin cells, luminescence, 90 min; P35462; 0.58% of 410,000 active; AID 652048; in the data active = max activation above about 30%; note: 0% is about no effect
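Cells at 1500/well, incubated overnight, then treated with pinned compounds (dopamine as control) for 90 min at 37 degrees C. DiscoveRx reagent added for 30 - 60 minutes at room temperature; luminescence read.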
D1 potentiator: human D1 dopamine receptor positive modulation. 0.036% of 360,000 active. HEK293 TREx D1 cells, calcium flux, dopamine EC20 potentiation. potentiation, % at 10 µM. AID 504651; in the data active = potentiation above about 30%; note: 0% is about no effect
The depositor's hits bear a star; ? = inconclusive; / = not tested or not shown.

SMILES	D3 antag	BCR signal inh	D1 agonist	D1 antag	D3 ag	D1 potentiator
O=C(Nc1ccc2c(c1)oc1ccccc12)c1cccnc1	32	?	3	-55*	0	-12
CC1CN(S(=O)(=O)c2ccccc2)CC(C)O1 (configuration not stated)	10	?	2	-35*	-21	1
CCOc1ccc(NC(=O)NC(=O)N(C(C)C)S(C)(=O)=O)cc1	7	4%	4	-35*	-3	-4
O=C(Nc1ccc([N+](=O)[O-])cn1)C1CC1	16	?	-1	2	5	-4
CCc1nc2c(OCCC3CCCCC3)cccn2c1N(C)C(=O)c1ccc(C)cc1	-56*	/	/	/	-18	/
COc1ccc(-c2noc(CCC(=O)NCCCN3CCN(c4ccccc4F)CC3)n2)cc1	-95*	25%	31*	-56*	-13	-17
CCOc1ccc(-n2ccnc2SCC(=O)Nc2cc(C)ccc2C)cc1	/	/	-1	-46*	12	-7
COc1ccccc1N(C)S(=O)(=O)c1ccc(Cl)c(C(=O)OCc2c(C)noc2C)c1	4	15%	31*	-29	-2	-13
CC1=C(C(=O)N2CCOCC2)CC(CC(=O)NCC2CCCCC2)C(=O)N1CCC1=CCCCC1 (configuration not stated)	-4	/	/	/	3	/
O=C(CCc1ccccc1)NC(c1cccs1)c1cc(Cl)c2cccnc2c1O (configuration not stated)	14	?	10	7	7	-3
CCOC(=O)N1CCN(Cc2nc(-c3cccc(C)c3)no2)CC1	25	8%	10	-31*	6	-1
COc1ccc(Nc2nc(N)c(C(=O)c3ccc(OC)cc3)s2)cc1	-24	?	13	17	-7	7
C[C@H](O)[C@@H]1CN2CCc3c([nH]c4ccccc34)[C@@H]2C[C@@H]1N(C)C(=O)Nc1ccccc1	-29	/	/	/	-10	/
O=S(=O)(Cc1ccccc1)N1CCN(C/C=C/c2ccccc2)CC1	?	-6%	47*	-33*	-24	-12
O=C(O)CNC(=O)CC1S/C(=N/N=C2/NC(=O)CS2)NC1=O (configuration not stated)	3	-2%	7	-30*	4	-5
COc1ccc(-c2nc(NC(C)=O)sc2-c2ccc(OC)cc2)cc1	-24	-5%	0	-4	0	0
CC(=O)c1c(C)n(-c2ccc(Cl)cc2)c2ccc(OC(=O)COc3ccccc3)cc12	/	/	5	-12	-3	-2
CCC(CC)C(=O)Nc1cc(-c2cn3cccnc3n2)ccc1OC	/	/	1	-6	-2	-2
COc1ccc(CCN(C)CCCC(C#N)(c2cc(OC)c(OC)c(OC)c2)C(C)C)cc1OC (configuration not stated)	-57*	?	6	9	-84	-5
Cc1cc(O)c(-c2ccno2)cc1Cl	1	-6%	6	-6	1	-1
Cc1ccc(-c2nn(-c3ccccc3)cc2/C=N/O)cc1	-53*	2%	58*	-1	-6	38*
O=C(Nc1ccc(NC(=O)c2cccc([N+](=O)[O-])c2)cc1)c1cccc([N+](=O)[O-])c1	-20	-3%	0	-12	3	9
COc1cc(/C=C(\C#N)c2nc3ccccc3[nH]2)ccc1OCc1cccc(C(F)(F)F)c1	/	/	0	17	-6	-2
O=C(Nc1ccc(Oc2cccnc2)cc1)c1ccccc1F	-2	?	13	-42*	0	-10
CCc1nc2c(OCc3ccc(OC(F)F)cc3)cccn2c1N(C)C(=O)c1ccco1	-11	/	/	/	-4	/
SMILES	D3 antag	BCR signal inh	D1 agonist	D1 antag	D3 ag	D1 potentiator
O=C(N/N=C/c1ccccn1)c1cc(-c2ccc(Br)cc2)nc2ccccc12	-95*	4%	1	-5	-52	-4
COCCn1nnnc1C(c1cccc(C(F)(F)F)c1)N1CCOCC1 (configuration not stated)	0	-1%	0	-42*	6	-5
CCCCCn1nc(C(=O)N2CCc3ccccc32)c2ccccc2c1=O	28	?	1	-51*	-1	-4
COc1cc(Cl)c(NS(=O)(=O)c2ccc3c(c2)CC(C)N3C(=O)C2CCC2)c(OC)c1 (configuration not stated)	/	/	14	-31*	2	-4
CCOCCCNc1nc2c(C)cccn2c(=O)c1/C=C1\SC(=S)N(C(C)CC)C1=O (configuration not stated)	1	?	114*	-7	13	0
CC(=O)c1cccc(NC(=O)c2cc(-c3cccs3)on2)c1	0	-9%	5	-1	-20	-9
CN1CCN(CCCN2c3ccccc3Sc3ccccc32)CC1	/	/	/	/	-26	/
COc1ccc(-c2nc(C#N)c(NCCN(C)C)o2)cc1	-61*	/	/	/	-8	/
COc1cc(/C=N/NC(=O)c2ccc(Cl)cc2)ccc1OCC(=O)N1CC(C)OC(C)C1 (configuration not stated)	-54*	?	0	-2	-24	-3
O=C(Cn1cnc2c(nnn2-c2ccccc2)c1=O)N1CCOCC1	-14	7%	1	13	12	-4
CC(C)/C=C/CN1CCN(CCCc2ccccc2)C(CCO)C1 (configuration not stated)	-63*	1%	3	1	-17	-2
COc1ccc(NC(=O)Cc2ccc(NC(=O)N3CCCCc4ccccc43)cc2)c(OC)c1	/	/	0	12	7	-3
COc1cccc(-n2c(SCc3ccc(F)cc3)nc3c([nH]c4ccccc43)c2=O)c1	/	/	2	-21	7	5
O=c1c2nnn(-c3ccccc3)c2ncn1C/C=C/c1ccccc1	-23	3%	3	9	-6	-7
CCc1ccc(-n2nc(CO)c(C(=O)NC)n2)cc1	/	/	0	-21	2	1
Cc1cc(=O)n(CC(=O)N2CCN(c3ccccc3F)CC2)c2c1c(C)nn2C	/	/	10	-30*	7	-6
Cn1c(CNS(=O)(=O)c2ccc(Cl)cc2)n[nH]c1=S	-60*	-4%	3	-14	-3	-4
Cc1oc(-c2cccc(F)c2)nc1CN1CCCN(C(=O)c2ccco2)CC1	-62*	2%	2	-1	-17	4
CN(C)S(=O)(=O)N1CCN(c2cc(Cl)ccc2Cl)CC1	-5	2%	40*	14	-4	-5
CC1C(=O)Nc2ccc(S(=O)(=O)NCc3ccc(N(C)C)cc3)cc2NC1=O (configuration not stated)	/	/	6	14	-19	0
Cc1ccc(C(=O)Nc2nnc(CC(=O)N/N=C/c3ccc(O)c(O)c3)s2)cc1	-8	-20%	1	0	3	-5
CCc1nnc(SCC(=O)N(CC)c2ccccc2)c2cc3oc(C)cc3n12	/	/	-1	-5	3	-2
CNc1snc(C)c1C(=O)OCC(=O)N(C)Cc1ccccc1	28	-1%	14	-43*	8	-7
COC/C=C/C1=CC2=CC(=O)C(C)(OC(=O)c3cnc4ccccc4n3)C(=O)C2=CN1Cc1ccc(OC)cc1 (configuration not stated)	-20	5%	4	5	-16	0
